Source: PubChem BioAssay
JMJD2E inh – qHTS Assay for Inhibitors of Human Jumonji Domain Containing 2E (JMJD2E) | JMJD2E catalytic domain, FDH-coupled NADH fluorescence (FDH is formaldehyde dehydrogenase) | Potency, µM (top dose mostly 57.1 µM), without a hit: top-dose activity change, negative = inhibition, actives largely listed as inhibitors | actives 1.6% (n = 230,000); active = well fitted inhibition curve with a large enough effect, not every such curve was filed as active; inconclusive = small, poorly fitted or top-dose-only effect, or another doubt; inactive = no such curve, though single readings can be large or run the other way;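 note: potency is the fitted concentration of half-maximal effect; 0% = wells with enzyme and -100% = buffer wells without enzyme; nearly all actives have a fitted effect of over 50% in size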
Target sequence (B2RXH2 1-337 limits assumed): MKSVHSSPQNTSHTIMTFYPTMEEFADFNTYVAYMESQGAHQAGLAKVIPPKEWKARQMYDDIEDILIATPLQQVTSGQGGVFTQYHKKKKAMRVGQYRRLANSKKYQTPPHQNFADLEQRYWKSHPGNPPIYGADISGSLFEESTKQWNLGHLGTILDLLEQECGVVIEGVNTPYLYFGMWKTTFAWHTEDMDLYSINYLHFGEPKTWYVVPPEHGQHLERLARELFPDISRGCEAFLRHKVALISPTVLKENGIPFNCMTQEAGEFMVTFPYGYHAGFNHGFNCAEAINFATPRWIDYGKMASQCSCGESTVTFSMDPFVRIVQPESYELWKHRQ
Sfp inh – qHTS Assay for Inhibitors of Bacillus subtilis Sfp phosphopantetheinyl transferase (PPTase); actives 3.5% (n = 310,000); Potency, µM, for inactives: largest response in the series, negative = inhibition, hits mostly inhibitors; Biochemical Sfp PPTase activity, qHTS; 4'-phosphopantetheinyl transferase ffp (Bacillus subtilis), Q9F4F7; AID 1490, 2009;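 note: the enzyme is Sfp with the accession as filed and its product quenches rhodamine fluorescence; potency is the fitted concentration of half-maximal effect; 0% = enzyme reaction without inhibitor and -100% = no enzyme wells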
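Buffer: 50 mM Hepes-Na pH 7.6, 10 mM MgCl2, 0.01% Nonidet P-40, 0.01% BSA. Enzyme 15 nM, pre-exposed to compound 15 min; substrates then added and fluorescence change tracked over 30 min.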
Tau FP inhib – qHTS for Inhibitors of Tau Fibril Formation, Fluorescence Polarization; K18 P301L tau heparin fibrillization, Alexa594 FP, 6 h; Potency, µM (series often up to 57.7 µM), without a hit: at the top dose activity, negative = inhibition, usual class: inhibitors; actives 0.39% (n = 280,000); note: potency is the fitted concentration of half-maximal effect; nearly all actives have a fitted effect of over 55% in size
Target sequence (P10636 561-689 P618L limits assumed): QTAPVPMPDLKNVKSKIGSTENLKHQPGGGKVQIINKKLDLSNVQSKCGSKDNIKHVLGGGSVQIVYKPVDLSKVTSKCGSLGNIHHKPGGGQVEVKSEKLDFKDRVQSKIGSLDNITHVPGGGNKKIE
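Heparin (20 uM) drove fibril formation of recombinant tau K18 P301L, 15 uM unlabeled with 0.24 uM Alexa 594 label, for 6 hr at 37 C in 100 mM sodium acetate pH 7. Fluorescence polarization (555/632 nm) read 1 hr after 30 uM ThT.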
Tau ThT inhib – qHTS for Inhibitors of Tau Fibril Formation, Thioflavin T Binding | recombinant tau K18 P301L, heparin-induced fibrillization, ThT fluorescence | Potency, µM (doses to about 57.4 µM), for the others: at the top dose activity, negative = inhibition, usual class: inhibitors | actives 2.1% (n = 270,000); note: potency is the fitted concentration of half-maximal effect; nearly all actives have a fitted effect of over 55% in size
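Heparin-induced (20 uM) aggregation of recombinant human K18 P301L tau, 15 uM unlabeled with 0.24 uM labeled, pH 7 acetate buffer, 6 hr at 37 C with compound. Fibrils quantified by 30 uM ThT fluorescence after 1 hr ambient incubation.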
Tau fluor cs – Counterscreen qHTS for Inhibitors of Tau Fibril Formation, Fluorescence Polarization; tau K18 P301L Alexa594 fluorescence, heparin fibrillization; Potency, µM (highest dose often 57.7 µM), without a hit: top-dose activity change, negative = decrease; actives 0.93% (n = 280,000); AID 1463, 2008; note: potency is the fitted concentration of half-maximal effect; nearly all actives have a fitted effect of over 55% in size
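Human tau K18 P301L (15 uM unlabeled, 0.24 uM Alexa 594-labeled) in 100 mM sodium acetate pH 7 with 20 uM heparin, 6 hr at 37 C. ThT 30 uM added, 1 hr ambient; Alexa 594 FP and total fluorescence read at 555/632 nm.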
FBPA coupling cs – qHTS Assay for Inhibitors of Fructose-1,6-bisphosphate Aldolase from Giardia Lamblia: Coupling assay counterscreen; coupling enzyme system counterscreen, AmpLite Red fluorescence; activity change, negative = inhibition, % at 58.2 µM, hits read low; actives 0.67% (n = 290,000); in the data active = activity change below about -30%
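Coupling enzymes only (glyceraldehyde-3-phosphate) + compound, at 57.5 uM final, 10 min RT; add substrate/coupling/AmpLite Red mix, 20 min RT; fluorescence ex 525/em 598 nm. Actives flag coupling-system interference.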
An asterisk follows results filed as active; ? = inconclusive; · = no result shown; ! = not confirmed by another sample; [ ] = dose if it differs, or a comment. A selection: hits, their analogues and other compounds. The true share with any hit is near 5.3%. Unless noted, calls come from the whole dose curve; as a rule, active = well fitted curve in the direction sought with a large enough effect; inconclusive = small, poorly fitted or top-dose-only effect, or another doubt; inactive = no such curve, though single readings can be large; an effect the other way counts as inactive or inconclusive. Unless noted, % is set by controls: 0 for no effect and ±100 for the full control effect.

SMILES | JMJD2E inh | Sfp inh | Tau FP inhib | Tau ThT inhib | Tau fluor cs | FBPA coupling cs
CCC1=C2CC[C@H]3C(=O)NC(=O)[C@H]3[C@H]2[C@@]2(C)C(=NCC(=O)OC)OC(=O)N2C1=O | -16% | 3% | 1% | -5% | -8% | -1
Cn1c(=O)c2c(nc(N/N=C/c3cccnc3)n2Cc2ccccc2)n(C)c1=O | -8% | 5% | -5% | -16% | -24% | 1
O=[N+]([O-])c1cccc(/C=N/n2c(COc3ccccc3)n[nH]c2=S)c1 | ? | 56µM* | 4% | ? | ? | -15
COc1ccc(OC)c(CNC(=O)NCc2noc3ccc(C)cc23)c1 | · | · | -2% | -9% | -19% | ·
O=C(CSc1nnc(-c2cccnc2)o1)c1cc2ccccc2oc1=O | -19% | ? | 2% | ? | -21% | 2
CCOC(=O)c1ccc(N2C(=O)C=CC2=O)cc1 | 2% | 3.5µM* | -5% | 2% | 1% | -4
O=C(COC(=O)c1ccc(NS(=O)(=O)c2cccs2)cc1)NCc1ccco1 | -12% | 35µM* | -1% | -14% | -9% | 4
O=Cc1s/c(=N\S(=O)(=O)c2ccccc2)n(CCCCl)c1Cl | 3% | -64% | ? | 28µM* | -12% | -1
CC(C)(C)C1CCC(=NNc2ccc(S(N)(=O)=O)cc2[N+](=O)[O-])CC1 (stereo unspecified) | -4% | 14% | 11% | 13µM* | ? | -4
O=C(O)c1cc(-c2ccc(/C=N/Nc3ccc([N+](=O)[O-])cn3)o2)ccc1Cl | ? | 45µM* | -5% | 1.3µM* | ? | -10
O=[N+]([O-])c1ccc(/C=N\N2CCN(c3ccc(Cl)cc3)CC2)cc1 | 1% | 7% | 3% | 2.2µM* | -16% | 1
CCOc1cccc(/C=C/c2ccc3cccc(O)c3n2)c1O | · | 79µM* | · | · | · | -10
CC1CN(Cc2c(O)ccc3c2oc(=O)c2ccccc23)CC(C)O1 (stereo unspecified) | 28µM* | 79µM* | -11% | · | -10% | -6
C[C@@H](CN1c2ccccc2Sc2ccccc21)N(C)C | -12%[25.5 µM] | -1% | · | · | · | -1
Cc1cc(/C=N\NC(=O)COc2cccc3cccnc23)c(C)n1-c1ccc(Br)cc1 | ? | -13% | -10% | ? | -29% | 1
COc1ccc2[nH]c3c(c2c1)CCNC3c1ccc([N+](=O)[O-])o1 (stereo unspecified) | · | 50µM* | · | · | · | -10
CCN1C(=O)/C(=C\c2cccc(OC(=O)c3ccco3)c2)SC1=S | · | 7% | · | · | · | -38*
O=C(Cc1cccs1)N/N=C/C=C/c1ccco1 | 6% | ? | ? | 25µM* | ? | -9
O=C(NCSc1ccnc(SCNC(=O)c2ccc(F)cc2)n1)c1ccc(F)cc1 | -23% | 8.9µM* | -1% | -12% | -6% | 1
CCOc1cc(/C=C(/C#N)C(=O)Nc2ccc(O)cc2)cc(Br)c1O | -2% | -10% | 13% | 8.9µM* | ? | 8
Cc1ccc(Sc2c(C)nn(C(=O)c3ccc(Cl)cc3)c2C)cc1 | · | · | -5% | -13% | -7% | ·
Cc1ccc(Sc2ccc(/C=C3/C(=O)NN(c4ccccc4)C3=O)o2)cc1 | -1% | -5% | -13% | 13µM* | ? | 2
Cc1ccc(N2CCN(C(=S)c3ccc(N(C)C)cc3)CC2)cc1 | -6% | 20µM* | 7% | ? | ? | 0
C=CCn1c(O)c(CN2CCOCC2)c(C)c(C#N)c1=O | ? | 7% | ? | ? | -24% | -31*
CCOC(=O)c1noc2ncnc(N3CCN(c4cccc(Cl)c4)CC3)c12 | · | · | 5% | -18% | -24% | ·
SMILES | JMJD2E inh | Sfp inh | Tau FP inhib | Tau ThT inhib | Tau fluor cs | FBPA coupling cs
Fc1ccc(/C=N/n2c(-c3cccs3)n[nH]c2=S)cc1 | 2% | 50µM* | 6% | 16% | 11% | 5
CC(=O)c1nnn(-c2ccc([N+](=O)[O-])cc2C)c1C | 5% | 7% | 6% | -5% | -5% | 1
O=C(O)c1ccc(N=Nc2c(O)ccc3ncccc23)cc1 | · | 0% | · | · | · | -13
CCC(CC)C(=O)Nc1ccc(C(=O)OCc2cc(=O)n3nc(C4CC4)sc3n2)cc1 | · | · | 7% | 0% | -1% | ·
Cc1ccc(C2CC(=O)Oc3cc(C)c(Cl)cc32)cc1 (stereo unspecified) | · | ? | -1%[81.3 µM] | -16%[81.4 µM] | -13%[81.3 µM] | 5
CCOC(=O)Cn1c(=O)oc2cc(S(=O)(=O)Nc3ccccc3F)ccc21 | · | · | -5% | -4% | -6% | ·
COc1ccccc1NC(=S)NNC(=O)c1cc(C)nn1C | -3% | 16% | 6% | -20% | -8% | -3
COc1cccc(C2C(C)CCC3C(=O)N(C)C(C(C)C)C(=O)N32)c1 (stereo unspecified) | · | 1% | 1%[11.6 µM] | -3%[11.5 µM] | -4%[11.6 µM] | -1
CC(C)c1noc(-c2ccccc2OCC(=O)Nc2cccc([N+](=O)[O-])c2)n1 | · | · | -2% | -12% | -13% | ·
CN(CC(=O)O)Cc1nc2ccccc2[nH]1 | -26% | 89µM* | 2% | -12% | -7% | -3
COC(=O)C1=C(C)OC(N)=C(C#N)C1c1cc2cccc(C)c2nc1Cl (stereo unspecified) | ? | -15% | -5% | ? | -5% | -2
CCC1(c2ccccc2)NC(=O)NC1=O (stereo unspecified) | · | -9% | · | · | · | -5
COC(=O)/C(Cc1cc(Br)c(OC)c(Br)c1O)=N/O | -23% | 7% | -2% | -3% | -6% | -1
COc1ccc(NC(=O)N2CCOc3ccc(Cl)cc32)cc1 | · | · | 14% | -10% | 8.9µM*[quencher] | ·
Nc1c(C(=O)NC2CC2)c2nc3ccccc3nc2n1-c1ccc2c(c1)OCO2 | ? | -2% | -8% | ? | -27% | -22
